Compound activity: PubChem BioAssay, National Center for Advancing Translational Sciences (NCATS)
MARV entry inh = Marburg virus entry inhibition; actives 1.8% (n = 300,000); Potency, µM (highest dose often 37.8 µM), without a hit: at the top dose activity change, negative = inhibition, actives largely listed as inhibitors; Marburg virus pseudotyped entry inhibition, cell reporter; calls by dose curve; tested in HEK293 cells; further: potency means the concentration at half of the fitted maximal effect
HCMV antiviral = inhibitors of human cytomegalovirus; HFF cells, HCMV-luciferase reporter, 72 h; active compounds read low; activity change, negative = inhibition, % at 57.5 µM; actives 4.5% (n = 410,000); AID 1259415; in the data active means activity change below about -60%; inconclusive means no clear call, values can overlap the other calls; inactive means above about -39%
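Compounds were evaluated in HFFs infected with an HCMV luciferase reporter virus (MOI 1 PFU/cell). Luciferase in lysates collected 72 h post infection served as the replication measure.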
HCV inhibitor = HCV inhibition | Huh7.5.1 HCVcc-Cre infection, luciferase reporter, 44 h | actives 3.4% (n = 340,000) | Potency, µM (highest dose often 41.8 µM), for inactives: at the top dose activity change, negative = inhibition, most hits filed as inhibitors; active means well fitted inhibition curve with a large enough effect; inconclusive means small, poorly fitted or top-dose-only effect, or another doubt; inactive means no such curve, though single readings can be large or run the other way; further: potency means the concentration at half of the fitted maximal effect
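Compounds are dispensed onto cells plated 4 h earlier at 1,000 per well, with HCVcc-Cre virus (about 0.5 moi) added next. Following 44 h of culture, luminescent signal is measured for 15 sec after 15 min with substrate at room temperature.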
FMDV inh = blocks foot and mouth disease virus. FMDV antiviral cell-based qHTS. actives 1.2% (n = 410,000). Potency, µM (top dose mostly 57.9 µM), without a hit: at the top dose activity change, negative = inhibition, most hits filed as inhibitors. AID 1159524; calls by dose curve; tested in HEK293T cells; further: read-out not given here; potency means the concentration at half of the fitted maximal effect; nearly all actives have a fitted effect of over 45% in size
LASV entry inh = Lassa virus entry inhibition | Lassa virus pseudotype entry inhibition, cell reporter | Potency, µM (series often up to 37.9 µM), for inactives: top-dose activity change, negative = inhibition, actives largely listed as inhibitors | actives 1.2% (n = 300,000) | AID 540256; calls by dose curve; tested in HEK293 cells; further: potency means the concentration at half of the fitted maximal effect; nearly all actives have a fitted effect of over 50% in size
Starred values were filed as active, the others as inactive; ? = inconclusive; / = not tested or not shown; [ ] = dose if it differs, or a comment. Only some compounds are listed: those with a hit (about 7.9% of all), similar ones and a draw of the others. On the % scale 0 is the no-effect control and ±100 the full control effect.

SMILES | MARV entry inh | HCMV antiviral | HCV inhibitor | FMDV inh | LASV entry inh
Fc1ccc(NC(=S)Nc2ccc(Br)cc2)cc1 | -38% | -79* | ? | -6% | ?
CCOc1ccccc1C(=O)Nc1c(C(=O)Nc2ccc(F)cc2)oc2ccccc12 | ? | -62* | / | -19% | ?
O=C(N[C@H]1CC[C@H](CCNS(=O)(=O)c2ccc(Cl)cc2)O[C@@H]1CO)c1cccc(F)c1 | / | -101* | / | ? | /
CCc1nn(CC(=O)N(C)Cc2ccccc2)c(=O)c2cc3sccc3n12 | -28%[46.1 µM] | 3 | / | -19% | /
CNc1snc(C)c1C(=O)OC(C)C(=O)c1ccc(F)cc1 (stereo not given) | / | -79* | 11µM* | ? | /
C/C(=N\NC(=O)COc1ccccc1-c1ccccc1)c1ccccn1 | 4µM* | -98* | 5µM* | ? | 5.6µM*
O=C(c1ccc2c(c1)OCO2)N1CC(=O)N2[C@H](C1)[C@@H](c1ccc(Br)cc1)[C@@H]2CO | / | -4 | / | / | /
O=C(Nc1ccc(F)c(Cl)c1)N1CC=C(c2c[nH]c3ccccc23)CC1 | / | 0 | / | -15% | -22%[46.1 µM]
CN(Cc1ccccc1)C(=O)c1ccc2c(c1)N(Cc1ccccc1F)C(=O)c1ccccc1S2(=O)=O | ? | -23 | / | 43% | ?
COc1cc(CNC(C)(C)CO)cc(Br)c1OCc1ccc(Cl)cc1 | ? | ? | 5µM* | 0% | ?
C=CCc1cc(Cl)ccc1OCCOCCNC(C)(C)C | / | -71* | ? | -21% | /
CCOc1ccc(-n2c(-c3cccs3)nc3ccccc3c2=O)cc1 | ? | -66* | ? | ? | -6%[46.1 µM]
Clc1cccc(Cl)c1CO/N=C/c1c(-c2ccccc2)nc2n1CCS2 | 21µM* | ? | ? | -6% | ?
COc1cccc(C2/C(=C(/O)c3cnn(-c4ccccc4)c3C)C(=O)C(=O)N2CCN(C)C)c1OC (stereo not given) | 1.1µM* | -11 | -4% | 0% | -7%
O=C(NC1CC(=O)N(c2ccc(F)cc2)C1)c1ccc(S(=O)(=O)N2CCOCC2)cc1 (stereo not given) | / | ? | / | -21% | -1%[46.1 µM]
COc1ccc(NC(=O)CSc2nc3nc(C)c(Cc4ccc(C)cc4)c(C)n3n2)cc1OC | / | 13 | / | ? | 5%[46.1 µM]
CCn1cc(C(=O)NCCCN2CCCC2)c(=O)c2cc(S(=O)(=O)N3CCc4ccccc4C3)ccc21 | ? | -4 | 14µM* | -10% | -19%
Cc1c(CCOC(=O)CC23CC4CC(CC(C)(C4)C2)C3)sc[n+]1CC(=O)c1ccccc1 | / | -71* | -4% | 28µM* | /
Cc1ccc(NC(=S)N=Nc2c(O)n(C)c3ccc(S(=O)(=O)N4CCOCC4)cc23)cc1 | -12% | -77* | ? | 4% | ?
COc1ccc(C(=O)Nc2oc(-c3ccccc3)c(-c3ccccc3)c2C#N)cc1 | ? | ? | 10µM* | -18% | ?
COc1cc2c(cc1OC)[C@@H]1O[C@](c3ccsc3)(C2)Oc2c1c(=O)oc1ccc(F)cc21 | 28%[14.2 µM] | / | / | / | /
CC(=O)NC(c1cc(F)c2cccnc2c1O)C1CC1 (stereo not given) | / | 27 | / | ? | /
CCCCn1c(=O)c2oc3ccccc3c2n(Cc2cccc(C)c2)c1=O | / | -22 | / | -10% | 16%[46.1 µM]
CCOC(=O)c1c(C)[nH]c(C)c1S(=O)(=O)N1CCC(C(=O)NCc2ccccc2Cl)CC1 | / | -4 | / | 44% | 16%[46.1 µM]
COc1ccc(NC(=O)c2nn(C)c(=O)c3ccccc23)cc1S(=O)(=O)Nc1ccccc1Cl | / | 88 | 13µM* | 86% | /
SMILES | MARV entry inh | HCMV antiviral | HCV inhibitor | FMDV inh | LASV entry inh
CC1(C)OC(=O)N(CCc2ccccc2)C1(C)O (stereo not given) | -14% | -18 | -2% | -15% | -6%
Cc1cc(C)c(S(=O)(=O)Nc2cccc(-c3cn4ccccc4n3)c2)c(C)c1 | / | -87* | / | 42% | ?
O=C(CCCn1c(=O)[nH]c2ccc(Br)cc2c1=O)N1CCN(c2cccc(Cl)c2)CC1 | ? | -100* | / | -1% | -25%[46.1 µM]
Fc1cccc(-c2cc3nc4c(c(N5CCC6(CC5)OCCO6)n3n2)CCCC4)c1 | ? | 14 | 13µM* | / | 3%
COc1cccc(N2CC(NC(=O)c3cccs3)CC2=O)c1 (stereo not given) | / | 25 | / | -14% | -7%[46.1 µM]
COc1ccc(Cn2c(C(=O)O)c(CNC3CCC(C)CC3)c3ccc(C)cc32)cc1 (stereo not given) | / | -10 | / | -10% | 19%[46.1 µM]
COC(=O)c1cc(NC(=O)CC2CCCC2)cc(C(=O)OC)c1 | ? | -64* | -30% | -18% | 1%
Cc1cc2c(cc1S(=O)(=O)N(CCO)Cc1ccccc1)OCC(=O)N2 | / | ? | / | 6% | -1%[46.1 µM]
O=S(=O)(Nc1ccc(Cc2ccncc2)cc1)c1ccc(Br)s1 | ? | ? | -24% | 17% | ?
COc1cccc(NC(=O)Cn2nc(-c3ccncc3)ccc2=O)c1 | / | 24 | / | 11% | 7%[46.1 µM]
Cc1sc2ncnc(N3CCC(C(=O)Nc4ccc(Br)cc4Br)CC3)c2c1C | 11µM* | -16 | ? | 20µM* | ?
CCCCOc1ccc(C2c3c(oc4ccccc4c3=O)C(=O)N2c2nc(C)c(C(=O)OCC)s2)cc1OC (stereo not given) | 6%[46.1 µM] | 14 | / | -20% | -13%[46.1 µM]
CC(=O)OC[C@H]1O[C@H](C#CC(C)(C)C)C=C[C@H]1OC(C)=O | 16%[14.2 µM] | / | / | / | /
C/C(=N/OC(=O)c1ccc(C)cc1)C(=O)c1ccc(Br)cc1 | / | 26 | 31% | 0% | /
O=C(CCCCn1c(=O)[nH]c2ccccc2c1=O)N1CCN(c2cccc(C(F)(F)F)c2)CC1 | 9.2µM* | -34 | 11µM* | -28% | 16µM*
Cc1noc(C)c1COC(=O)c1cc(=O)[nH]c2ccccc12 | 24% | ? | -1% | 0% | 14%
O=c1cnn(-c2ccc(Cl)cc2Cl)c(-c2ccccc2)c1 | -40% | 78 | ? | 2% | ?
CCC(CC)C(Nc1ccccc1C(C)=O)C(=O)NC1CCCCC1 (stereo not given) | / | -34 | / | / | /
COc1ccc(S(=O)(=O)N(C)c2ccc(C(=O)NCCC(C)C)cc2)cc1 | -4% | 39 | -11% | -16% | 8.2µM*
CN(C)c1ccc(CNC(=O)C2CCN(S(=O)(=O)c3ccc4c(ccn4C)c3)CC2)cc1 | / | 2 | / | -15% | 5%[46.1 µM]
CCCCCCn1c(O)c(/C=N/N2CCCCCC2)c(=O)[nH]c1=O | -2%[46.1 µM] | -64* | -13% | -2% | ?
C/C(=N\NC(=O)COc1ccccc1-c1ccccc1)c1ccc(O)cc1O | / | -76* | 11µM* | 0% | /
CC(=O)Nc1nc2ccc(S(=O)(=O)N3CCCC3)cc2s1 | / | -63* | 1% | 13% | /
O=C(NC1CCCCC1)c1ccc(CSc2nc3cccnc3n2Cc2cccc(F)c2)cc1 | / | -36 | / | ? | ?
CC(NC(=O)C1CCN(c2nc3ccccc3nc2C(F)(F)F)CC1)c1ccccc1 (stereo not given) | / | -4 | / | 0% | 13%[46.1 µM]
CO[C@@H]1c2cc(F)ccc2C(=CCCOC(=O)CC=Cc2ccccc2)[C@H]1C | -24%[14.2 µM] | / | / | / | /
